The campaign covered roughly 5,500 compounds. About 2,000 (36%) were called active. Roughly 18% stayed inconclusive and do not appear here. Cut-off read from the data, not from the text of the source: active = normalized growth mostly below about 0.91 (no sharp cut-off); inconclusive = no clear call, values can overlap the other calls; inactive = mostly above about 0.92. This is one part of the list.
Assay: chemical genetic growth profiling, strain panel (AID 1159580);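 note: tested at 20 µM; growth read once vehicle control cultures reached saturation at 30 °C; 1 = growth at the plate median or of vehicle wells; lower values mean less growth of the strain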
Conditions: growth OD

Measured: normalized growth

COc1cc(OC)c2c3c1C(=O)c1c(OC)cc(C)c4c(OC)cc(c-3c14)C(C)(C)C2=O
inactive: S. cerevisiae deletion strains, locus YAL013W, strain DEP1, stronger effect = lower value 1.02 | S. cerevisiae deletion strains, locus YBR021W, strain FUR4, stronger effect = lower value 0.993 | S. cerevisiae deletion strains, locus YBR229C, strain ROT2, stronger effect = lower value 1.02 | S. cerevisiae deletion strains, locus YCL029C, strain bik1, stronger effect = lower value 0.993 | S. cerevisiae deletion strains, locus YDL035C, strain GPR1, stronger effect = lower value 0.99 | S. cerevisiae deletion strains, locus YDL074C, strain BRE1, stronger effect = lower value 0.991 | S. cerevisiae deletion strains, locus YDL101C, strain DUN1, stronger effect = lower value 1.01 | S. cerevisiae deletion strains, locus YDL134C, strain PPH21, stronger effect = lower value 1 | S. cerevisiae deletion strains, locus YDL185W, strain tfp1, stronger effect = lower value 0.991 | S. cerevisiae deletion strains, locus YDL192W, strain arf1, stronger effect = lower value 0.988 | S. cerevisiae deletion strains, locus YDR101C, strain arx1, stronger effect = lower value 0.971 | S. cerevisiae deletion strains, locus YDR150W, strain NUM1, stronger effect = lower value 1.01 | S. cerevisiae deletion strains, locus YDR162C, strain NBP2, stronger effect = lower value 1.03 | S. cerevisiae deletion strains, locus YDR318W, strain mcm21, stronger effect = lower value 0.98 | S. cerevisiae deletion strains, locus YDR388W, stronger effect = lower value 0.989 | S. cerevisiae deletion strains, locus YDR502C, strain sam2, stronger effect = lower value 0.981 | S. cerevisiae deletion strains, locus YEL061C, strain CIN8, stronger effect = lower value 1.01 | S. cerevisiae deletion strains, locus YER110C, stronger effect = lower value 0.988 | S. cerevisiae deletion strains, locus YER155C, strain BEM2, stronger effect = lower value 1.01 | S. cerevisiae deletion strains, locus YER167W, strain BCK2, stronger effect = lower value 0.987 | S. cerevisiae deletion strains, locus YGL078C, strain dbp3, stronger effect = lower value 1 | S. cerevisiae deletion strains, locus YGL086W, strain mad1, stronger effect = lower value 0.968 | S. cerevisiae deletion strains, locus YGL248W, strain PDE1, stronger effect = lower value 1.01 | S. cerevisiae deletion strains, locus YGR078C, strain PAC10, stronger effect = lower value 1.01 | S. cerevisiae deletion strains, locus YGR135W, strain pre9, stronger effect = lower value 0.983 | S. cerevisiae deletion strains, locus YGR229C, strain SMI1, stronger effect = lower value 0.997 | S. cerevisiae deletion strains, locus YGR252W, strain gcn5, stronger effect = lower value 0.896 | S. cerevisiae deletion strains, locus YHR030C, strain SLT2, stronger effect = lower value 1.01 | S. cerevisiae deletion strains, locus YHR079C, strain IRE1 (second series), stronger effect = lower value 0.977 | S. cerevisiae deletion strains, locus YHR094C, strain hxt1, stronger effect = lower value 0.985 | S. cerevisiae deletion strains, locus YHR129C, strain ARP1, stronger effect = lower value 1.01 | S. cerevisiae deletion strains, locus YHR200W, strain rpn10, stronger effect = lower value 0.989 | S. cerevisiae deletion strains, locus YIL066C, strain RNR3, stronger effect = lower value 0.999 | S. cerevisiae deletion strains, locus YIL073C, strain SPO22, stronger effect = lower value 0.924 | S. cerevisiae deletion strains, locus YIL125W, strain kgd1, stronger effect = lower value 0.994 | S. cerevisiae deletion strains, locus YIR030C, strain dcg1, stronger effect = lower value 0.979 | S. cerevisiae deletion strains, locus YJL095W, strain BCK1, stronger effect = lower value 1.01 | S. cerevisiae deletion strains, locus YJL134W, strain LCB3, stronger effect = lower value 1 | S. cerevisiae deletion strains, locus YJL168C, strain set2, stronger effect = lower value 0.987 | S. cerevisiae deletion strains, locus YJL187C, strain SWE1 (second series), stronger effect = lower value 1.01 | S. cerevisiae deletion strains, locus YJR043C, strain POL32, stronger effect = lower value 0.993 | S. cerevisiae deletion strains, locus YJR075W, strain HOC1, stronger effect = lower value 0.988 | S. cerevisiae deletion strains, locus YKL009W, strain mrt4, stronger effect = lower value 0.979 | S. cerevisiae deletion strains, locus YKL068W, stronger effect = lower value 0.992 | S. cerevisiae deletion strains, locus YKL085W, strain MDH1 (second series), stronger effect = lower value 0.99 | S. cerevisiae deletion strains, locus YKL085W, strain MDH1, stronger effect = lower value 0.99 | S. cerevisiae deletion strains, locus YKL190W, strain CNB1, stronger effect = lower value 1 | S. cerevisiae deletion strains, locus YKR001C, strain vps1, stronger effect = lower value 0.973 | S. cerevisiae deletion strains, locus YLR039C, strain RIC1, stronger effect = lower value 1.01 | S. cerevisiae deletion strains, locus YLR058C, strain SHM2, stronger effect = lower value 1.01 | S. cerevisiae deletion strains, locus YLR102C, strain apc9, stronger effect = lower value 0.981 | S. cerevisiae deletion strains, locus YLR262C, strain YPT6, stronger effect = lower value 0.995 | S. cerevisiae deletion strains, locus YLR268W, strain sec22, stronger effect = lower value 0.973 | S. cerevisiae deletion strains, locus YLR330W, strain CHS5, stronger effect = lower value 1.02 | S. cerevisiae deletion strains, locus YLR342W, strain FKS1 (second series), stronger effect = lower value 0.967 | S. cerevisiae deletion strains, locus YLR371W, strain rom2, stronger effect = lower value 0.99 | S. cerevisiae deletion strains, locus YLR418C, strain cdc73, stronger effect = lower value 0.947 | S. cerevisiae deletion strains, locus YML016C, strain PPZ1, stronger effect = lower value 1.01 | S. cerevisiae deletion strains, locus YML032C, strain rad52, stronger effect = lower value 0.973 | S. cerevisiae deletion strains, locus YML124C, strain tub3, stronger effect = lower value 0.985 | S. cerevisiae deletion strains, locus YMR078C, strain ctf18, stronger effect = lower value 0.99 | S. cerevisiae deletion strains, locus YMR223W, strain ubp8, stronger effect = lower value 0.969 | S. cerevisiae deletion strains, locus YMR263W, strain SAP30, stronger effect = lower value 1.02 | S. cerevisiae deletion strains, locus YMR307W, strain GAS1, stronger effect = lower value 0.977 | S. cerevisiae deletion strains, locus YNL067W, strain RPL9B, stronger effect = lower value 1.01 | S. cerevisiae deletion strains, locus YNL128W, strain TEP1, stronger effect = lower value 1.02 | S. cerevisiae deletion strains, locus YNL153C, strain GIM3, stronger effect = lower value 1.02 | S. cerevisiae deletion strains, locus YNL233W, strain BNI4, stronger effect = lower value 1.01 | S. cerevisiae deletion strains, locus YNL250W, strain rad50, stronger effect = lower value 0.989 | S. cerevisiae deletion strains, locus YNL271C, strain bni1, stronger effect = lower value 0.994 | S. cerevisiae deletion strains, locus YNL298W, strain CLA4, stronger effect = lower value 0.99 | S. cerevisiae deletion strains, locus YNL307C, strain MCK1, stronger effect = lower value 0.95 | S. cerevisiae deletion strains, locus YNL322C, strain KRE1, stronger effect = lower value 1.01 | S. cerevisiae deletion strains, locus YNR052C, strain pop2, stronger effect = lower value 0.985 | S. cerevisiae deletion strains, locus YOL006C, strain TOP1, stronger effect = lower value 0.991 | S. cerevisiae deletion strains, locus YOL012C, strain htz1 1.08 | S. cerevisiae deletion strains, locus YOL147C, strain pex11, stronger effect = lower value 0.994 | S. cerevisiae deletion strains, locus YOR061W, strain CKA2, stronger effect = lower value 1 | S. cerevisiae deletion strains, locus YOR069W, strain VPS5, stronger effect = lower value 1 | S. cerevisiae deletion strains, locus YOR136W, strain idh2, stronger effect = lower value 0.987 | S. cerevisiae deletion strains, locus YOR144C, strain elg1, stronger effect = lower value 0.991 | S. cerevisiae deletion strains, locus YOR184W, strain ser1, stronger effect = lower value 0.952 | S. cerevisiae deletion strains, locus YOR316C, strain cot1, stronger effect = lower value 0.981 | S. cerevisiae deletion strains, locus YPL055C, strain LGE1, stronger effect = lower value 1.01 | S. cerevisiae deletion strains, locus YPL241C, strain CIN2, stronger effect = lower value 1.01 | S. cerevisiae deletion strains, locus YPR119W, strain clb2, stronger effect = lower value 0.988 | S. cerevisiae deletion strains, locus YPR141C, strain kar3, stronger effect = lower value 0.986 | S. cerevisiae deletion strains, locus YPR163C, strain tif3, stronger effect = lower value 0.989 | S. cerevisiae deletion strains, locus YPR167C, strain met16, stronger effect = lower value 0.981 | S. cerevisiae deletion strains, strain wtn01, stronger effect = lower value 0.95 | S. cerevisiae strains, strain wild type, stronger effect = lower value 1

— PubChem BioAssay AID1159580 (chemical genetic matrix, 2015)
